# Measurements reported in PubChem BioAssay.
# Tests used:
# [1] = inhibitors of polyQ protein aggregation (AID 1604); settings: polyglutamine-induced protein aggregation inhibition assay; stronger effect = higher value; tested at 2.5 µM
# [2] = enhancers of glutamate uptake in motor neurons, MN-1 cell line (AID 1612); settings: MN-1 motor neuron cells, stronger effect = higher value;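 also: tested at 1 µM final; 0% = mean of DMSO vehicle wells on each plate; positive means more glutamate uptake than control and negative means less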
# [3] = reducers of polyQ inclusions in PC12 cells, cell-based, NGF-treated PC12, GFPQ80 (AID 1614); settings: PC12 NGF-treated GFP-polyQ80 inclusion reduction;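 also: lower means fewer inclusions and 0 means no inclusions at all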
# [4] = suppressors of polyglutamine aggregation in yeast, 75Q-TubH (AID 1616); settings: S. cerevisiae 75Q-TubH polyglutamine aggregation suppression; stronger effect = higher value
smiles,measurement,setting,value
CN(C)CC/C=C1/c2ccccc2COc2ccccc21,inhibition of aggregation,[1],92.3%
same,glutamate uptake change,[2],2.11%
same,inclusion score,[3],2
same,aggregation suppression score,[4],1.19
